Data taken from PubChem BioAssay (NCATS).
Results filed as inconclusive are left out. Unmarked numbers belong to inactive results. Calls of active or inactive are those of the source. Calls follow the shape of the dose curve; as a rule, active = well fitted inhibition curve with a large enough effect; inconclusive = small, poorly fitted or top-dose-only effect; inactive = flat fitted curve, though single readings scatter.

Tested on: GB4
Assay: qHTS profiling for inhibitors of Plasmodium falciparum proliferation (AID 504749); also: nearly all actives have a fitted effect of over 60% in size;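 as to activity, negative = inhibition: 0% = DMSO vehicle and full inhibition = artemisinin control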
Settings: P. falciparum in erythrocytes, SYBR Green DNA, 72 h; series mostly up to 28.7 µM; activity, negative = inhibition: at the top concentration
Procedure, shortened: (§1)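 Three-day growth assay of blood-stage parasites in erythrocytes (0.3% parasitemia, 2.5% hematocrit) at 37 C, 5% CO2, quantified by SYBR Green DNA staining after overnight detergent lysis.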
Potency is read from the fitted curve at half-maximal effect.

Compound	activity, negative = inhibition [%]	Potency
COc1ccc(CCN(C)CCCC(C#N)(c2ccc(OC)c(OC)c2)C(C)C)cc1OC (stereo not drawn)	-0.756	–
CCC1(c2ccccc2)C(=O)NCNC1=O	0.0347	–
O=C(Nc1ccc([N+](=O)[O-])cc1Cl)c1cc(Cl)ccc1O	–	1.35 µM (active)
CCCCc1oc2ccccc2c1C(=O)c1cc(I)c(OCCN(CC)CC)c(I)c1	–	9.53 µM (active)
OCCN1CCN(CCCN2c3ccccc3Sc3ccc(C(F)(F)F)cc32)CC1	–	6.01 µM (active)
CC(CCc1ccc(O)cc1)NCCc1ccc(O)c(O)c1 (stereo not drawn)	7.75	–
CN(C)CCCN1c2ccccc2CCc2ccc(Cl)cc21	–	8.49 µM (active)
COc1cc2c(c(OC)c1OC)-c1ccc(OC)c(=O)cc1[C@@H](NC(C)=O)CC2	-10.1	–
Cn1c(=O)c2[nH]cnc2n(C)c1=O	4.58	–
Cc1cn([C@H]2C[C@H](N=[N+]=[N-])[C@@H](CO)O2)c(=O)[nH]c1=O	0.167	–
O=c1[nH]cc(F)c(=O)[nH]1	–	12 µM (active)
CC#C[C@]1(O)CC[C@H]2[C@@H]3CCC4=CC(=O)CCC4=C3[C@@H](c3ccc(N(C)C)cc3)C[C@@]21C	–	15.1 µM (active)
CCOC(=O)c1ncn2c1CN(C)C(=O)c1cc(F)ccc1-2	0.876	–
CNCCCC12CCC(c3ccccc31)c1ccccc12	–	8.49 µM (active)
O=C1c2c(O)ccc(O)c2C(=O)c2c(NCCNCCO)ccc(NCCNCCO)c21	–	2.87 µM (active)
CN1CCN2c3ccccc3Cc3ccccc3C2C1 (stereo not drawn)	1.07	–
O=C(c1ccc(OCCN2CCCCC2)cc1)c1c(-c2ccc(O)cc2)sc2cc(O)ccc12	–	8.49 µM (active)
COc1ccccc1OCC(O)CN1CCN(CC(=O)Nc2c(C)cccc2C)CC1 (stereo not drawn)	-5.97	–

Tested on: HB3
Assay: as above
Settings: P. falciparum in erythrocytes, SYBR Green DNA, 72 h; series mostly up to 28.7 µM; activity, negative = inhibition: at the top concentration
Procedure, shortened: as §1

Compound	activity, negative = inhibition	Potency
COc1ccc(CCN(C)CCCC(C#N)(c2ccc(OC)c(OC)c2)C(C)C)cc1OC (stereo not drawn)	5.39%	–
CCC1(c2ccccc2)C(=O)NCNC1=O	11.9%	–
NC12CC3CC(CC(C3)C1)C2	12.4%	–
CCCCc1oc2ccccc2c1C(=O)c1cc(I)c(OCCN(CC)CC)c(I)c1	–	11.2 µM (active)
OCCN1CCN(CCCN2c3ccccc3Sc3ccc(C(F)(F)F)cc32)CC1	–	11.2 µM (active)
Cc1cc(C(C)(C)C)cc(C)c1CC1=NCCN1	-0.82% [at 12.8 µM]	–
CC(CCc1ccc(O)cc1)NCCc1ccc(O)c(O)c1 (stereo not drawn)	4.25%	–
CN(C)CCCN1c2ccccc2CCc2ccc(Cl)cc21	-24.9%	–
CC(COc1ccccc1)N(CCCl)Cc1ccccc1 (stereo not drawn)	-12.6%	–
Clc1ccc(C(c2ccccc2Cl)C(Cl)Cl)cc1 (stereo not drawn)	-24.3%	–
COc1cc2c(c(OC)c1OC)-c1ccc(OC)c(=O)cc1[C@@H](NC(C)=O)CC2	4.71%	–
Cn1c(=O)c2[nH]cnc2n(C)c1=O	6.55%	–
CN(C)CCOC(c1ccccc1)c1ccccc1	7.75%	–
Cc1cn([C@H]2C[C@H](N=[N+]=[N-])[C@@H](CO)O2)c(=O)[nH]c1=O	5.57%	–
CC#C[C@]1(O)CC[C@H]2[C@@H]3CCC4=CC(=O)CCC4=C3[C@@H](c3ccc(N(C)C)cc3)C[C@@]21C	–	12.6 µM (active)
COc1ccccc1OCCNCC(O)COc1cccc2[nH]c3ccccc3c12 (stereo not drawn)	-19.7%	–
CCOC(=O)Nc1ccc(NCc2ccc(F)cc2)nc1N	–	8.91 µM (active)
CN(C)CCC=C1c2ccccc2C=Cc2ccccc21	-14.3%	–
CCOC(=O)c1ncn2c1CN(C)C(=O)c1cc(F)ccc1-2	8.03%	–
CNCCCC12CCC(c3ccccc31)c1ccccc12	0.644%	–
CN1CCC(=C2c3ccccc3C=Cc3ccccc32)CC1	5.69%	–
O=C1c2c(O)ccc(O)c2C(=O)c2c(NCCNCCO)ccc(NCCNCCO)c21	–	3.16 µM (active)
COc1ccccc1N1CCN(CC(O)COc2cccc3ccccc23)CC1 (stereo not drawn)	-7.89%	–
CN1CCN2c3ccccc3Cc3ccccc3C2C1 (stereo not drawn)	3.87%	–
CN(Cc1cnc2nc(N)nc(N)c2n1)c1ccc(C(=O)N[C@@H](CCC(=O)O)C(=O)O)cc1	–	0.141 µM (active)
O=C(c1ccc(OCCN2CCCCC2)cc1)c1c(-c2ccc(O)cc2)sc2cc(O)ccc12	–	7.08 µM (active)
COc1ccccc1OCC(O)CN1CCN(CC(=O)Nc2c(C)cccc2C)CC1 (stereo not drawn)	7.19%	–

Tested on: ICS
Assay: as above
Settings: P. falciparum in erythrocytes, SYBR Green DNA, 72 h; series mostly up to 28.7 µM; activity, negative = inhibition: at the top concentration
Procedure, shortened: as §1

Compound	Potency	activity, negative = inhibition
O=C(Nc1ccc([N+](=O)[O-])cc1Cl)c1cc(Cl)ccc1O	0.631 µM (active)	–
NC12CC3CC(CC(C3)C1)C2	–	18.3%
CCCCc1oc2ccccc2c1C(=O)c1cc(I)c(OCCN(CC)CC)c(I)c1	3.55 µM (active)	–
OCCN1CCN(CCCN2c3ccccc3Sc3ccc(C(F)(F)F)cc32)CC1	1.58 µM (active)	–
Cc1cc(C(C)(C)C)cc(C)c1CC1=NCCN1	–	-25.9% [at 12.8 µM]
CC(CCc1ccc(O)cc1)NCCc1ccc(O)c(O)c1 (stereo not drawn)	–	18.7%
CN(C)CCCN1c2ccccc2CCc2ccc(Cl)cc21	10 µM (active)	–
CC(COc1ccccc1)N(CCCl)Cc1ccccc1 (stereo not drawn)	11.2 µM (active)	–
COc1cc2c(c(OC)c1OC)-c1ccc(OC)c(=O)cc1[C@@H](NC(C)=O)CC2	–	-13.1%
Cn1c(=O)c2[nH]cnc2n(C)c1=O	–	5.54%
Cc1cn([C@H]2C[C@H](N=[N+]=[N-])[C@@H](CO)O2)c(=O)[nH]c1=O	–	-0.988%
CC#C[C@]1(O)CC[C@H]2[C@@H]3CCC4=CC(=O)CCC4=C3[C@@H](c3ccc(N(C)C)cc3)C[C@@]21C	4.47 µM (active)	–
COc1ccccc1OCCNCC(O)COc1cccc2[nH]c3ccccc3c12 (stereo not drawn)	7.08 µM (active)	–
CCOC(=O)Nc1ccc(NCc2ccc(F)cc2)nc1N	6.31 µM (active)	–
CN(C)CCC=C1c2ccccc2C=Cc2ccccc21	8.91 µM (active)	–
CCOC(=O)c1ncn2c1CN(C)C(=O)c1cc(F)ccc1-2	–	5.51%
CC(C)NCC(O)COc1ccc(CCOCC2CC2)cc1 (stereo not drawn)	5.01 µM (active)	–
O=C1c2c(O)ccc(O)c2C(=O)c2c(NCCNCCO)ccc(NCCNCCO)c21	1.58 µM (active)	–
CC1(CN2CCC(n3c(=O)[nH]c4ccccc43)CC2)OCc2ccccc2-n2cccc21 (stereo not drawn)	3.98 µM (active)	–
CN1CCN2c3ccccc3Cc3ccccc3C2C1 (stereo not drawn)	–	14.9%
CN(Cc1cnc2nc(N)nc(N)c2n1)c1ccc(C(=O)N[C@@H](CCC(=O)O)C(=O)O)cc1	0.112 µM (active)	–
O=C(c1ccc(OCCN2CCCCC2)cc1)c1c(-c2ccc(O)cc2)sc2cc(O)ccc12	2 µM (active)	–
COc1ccccc1OCC(O)CN1CCN(CC(=O)Nc2c(C)cccc2C)CC1 (stereo not drawn)	–	14.8%
